Only some compounds are listed: those with a hit (about 1.9% of all), similar ones and a draw of the others.
GALR2 ag – agonists of human galanin receptor 2 (GALR2); GALR2-expressing cells, agonist activation read-out; activation, % (concentration not given with the values); 0.48% of 140,000 active; in the data active = activation above about 5%, passing the limit was not always enough;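 note: 0% = vehicle buffer wells and 100% = reference agonist at full effect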
FAK inh – blocks human focal adhesion kinase activity; 0.84% of 97,000 active; Q05397; inhibition, %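 (tested at 7 µM)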; biochemical FAK kinase activity assay; in the data active = inhibition above about 19%;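 note: 0% = DMSO and 100% = reference compound high control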
Target sequence (Q05397 whole entry, looked up): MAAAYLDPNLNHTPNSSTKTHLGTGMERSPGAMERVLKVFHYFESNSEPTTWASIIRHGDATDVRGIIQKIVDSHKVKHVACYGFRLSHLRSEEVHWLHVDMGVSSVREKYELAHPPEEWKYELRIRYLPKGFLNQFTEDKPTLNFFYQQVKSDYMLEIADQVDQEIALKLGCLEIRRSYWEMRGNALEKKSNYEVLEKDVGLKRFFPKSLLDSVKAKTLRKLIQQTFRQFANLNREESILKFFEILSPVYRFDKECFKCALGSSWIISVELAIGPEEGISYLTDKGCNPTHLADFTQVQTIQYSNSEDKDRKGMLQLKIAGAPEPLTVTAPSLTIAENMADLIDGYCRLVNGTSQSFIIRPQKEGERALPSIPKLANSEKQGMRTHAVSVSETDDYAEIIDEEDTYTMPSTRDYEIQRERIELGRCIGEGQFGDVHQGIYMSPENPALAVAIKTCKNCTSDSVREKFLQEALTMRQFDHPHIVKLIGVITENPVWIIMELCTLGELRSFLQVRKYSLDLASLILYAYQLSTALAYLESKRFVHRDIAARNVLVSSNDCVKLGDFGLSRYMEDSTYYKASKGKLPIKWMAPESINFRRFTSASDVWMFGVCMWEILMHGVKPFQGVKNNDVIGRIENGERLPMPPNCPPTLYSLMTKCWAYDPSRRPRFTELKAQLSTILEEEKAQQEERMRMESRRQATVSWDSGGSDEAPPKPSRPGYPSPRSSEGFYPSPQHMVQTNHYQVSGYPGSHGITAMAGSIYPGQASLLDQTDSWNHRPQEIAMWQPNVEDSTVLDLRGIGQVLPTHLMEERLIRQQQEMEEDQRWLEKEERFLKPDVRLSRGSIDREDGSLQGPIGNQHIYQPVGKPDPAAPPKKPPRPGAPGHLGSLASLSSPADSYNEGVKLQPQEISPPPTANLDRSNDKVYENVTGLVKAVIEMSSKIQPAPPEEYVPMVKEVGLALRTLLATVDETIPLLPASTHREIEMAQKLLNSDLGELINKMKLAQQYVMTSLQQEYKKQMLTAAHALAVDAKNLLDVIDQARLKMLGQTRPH
S1P2 antag – S1P2 (human) receptor antagonism; 0.21% of 97,000 active; cell-based S1P2 antagonist assay, inhibition at 5 uM; O95136; inhibition, % at 5 µM; in the data active = inhibition above about 45%;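 note: CRE beta-lactamase reporter cells expressing human S1P2 stimulated with S1P; 0% = agonist at EC80 alone and 100% = agonist plus reference antagonist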
S1P2 ag – S1P2 (human) receptor agonism | activation, % at 4.5 µM | AID 729 | 0.46% of 97,000 active | O95136 | S1P2-expressing cell line, agonist reporter read-out; in the data active = activation above about 16%;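 note: 0% = vehicle low control and 100% = maximal reference agonist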
GALR2 antag – blocks the human galanin receptor 2; O43603; 0.39% of 140,000 active; inhibition, % at 4 µM; AID 828; GALR2-expressing cells, antagonist mode; in the data active = inhibition above about 27%;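 note: cells stimulated with galanin 1-16 at roughly its EC80; 0% = agonist challenge control and 100% = basal control without agonist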
SDO1 yeast rescue – sdo1-depleted yeast growth rescue; AID 817; 0.21% of 140,000 active; z-score at 10 µM; S. cerevisiae sdo1-depleted JHY4D growth rescue, OD600 30 h; hits give high values; pdr5 snq2 efflux-pump mutant strain;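 active = z-score above 3 at both the 24 hr and the 30 hr optical density reads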;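 note: z-score against mean and SD of all compound wells on the same plate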
sdo1 rescue conf – SDO1-depleted yeast growth rescue confirmation; OD recovery (no concentration beside the values); 44% of 440 active; shares compounds with SDO1 yeast rescue; S. cerevisiae JHY4D (SDO1-depleted) growth rescue, OD600, 30 h; hits give high values; efflux-deficient strain, SNQ2 and PDR5 mutated;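 active = yeast growth recovered at 30 hours, either rising with dose fitted slope above 0.001 or with average optical density gain above 0.07, some results past the limit were not filed as active; inactive = growth falling with dose or no effect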;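 note: gain in OD600 from 0 h to 30 h averaged across all seven doses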
* hit, by the source's call; nt = not tested or not shown.

SMILES	GALR2 ag	FAK inh	S1P2 antag	S1P2 ag	GALR2 antag	SDO1 yeast rescue	sdo1 rescue conf
O=C(/C=C/c1cn(CC(O)CN2CCCCC2)c2ccccc12)c1cccs1 (stereo not given)	0	nt	nt	nt	9	0.02	nt
Cn1cccc1Cc1nnc(SCC(=O)NC2CCCC2)n1-c1ccc(F)cc1	-4	-8	0	-2	5	-0.08	nt
C=C(C)CSc1nnc([C@@H](NC(=O)OC(C)(C)C)C(C)CC)o1 (stereo not given in full)	-3	3	15	-4	6	-0.03	nt
CCOC(=O)CSc1nc2c(sc(=S)n2Cc2ccco2)c(=O)n1-c1ccccc1	-2	11	-2	-6	-10	-1.5	nt
Cc1ccc(Cn2c(CN3CC(C)OC(C)C3)nc3c2c(=O)n(C)c(=O)n3C)cc1 (stereo not given)	-3	-1	-6	-5	1	8.8*	0.057*
COCCn1c(N)c(C#N)c2nc3ccccc3nc21	3	4	-6	3	0	0.32	nt
CN1CCN(Cc2nc3c(c(=O)n(C)c(=O)n3C)n2CCCc2ccccc2)CC1	0	-1	15	-2	-3	11*	0.13*
COc1ccc(-c2c(C)sc(NC(=O)c3ccnn3C)c2C#N)cc1	-1	nt	nt	nt	-9	1.7	0.085*
Cc1nn(CC(=O)Nc2ccc(S(=O)(=O)N(C)C)cc2)c(C)c1[N+](=O)[O-]	-2	nt	nt	nt	12	-0.43	nt
O=C(CN1CCCCC1)Nc1ccc(S(=O)(=O)NC2CCCCC2)cc1	-4	-5	-4	-7	-1	-0.3	nt
CCCOc1ccccc1C1NC(=O)NC(C)=C1C(=O)OCCOCC (stereo not given)	-2	2	17	-6	-11	0.49	nt
Cc1ccc2c(CC(=O)NNC(=O)c3ccccc3)coc2c1	-1	nt	nt	nt	9	6.7*	0.084*
COc1ccc(-n2cnnc2SCc2cnc(-c3ccccc3)s2)cc1	0	4	10	-3	1	3.1*	0.082
COc1cc(NC(=O)c2cccc(COCC(F)(F)C(F)F)c2)cc(OC)c1OC	-1	nt	nt	nt	5	0.88	nt
CCNS(=O)(=O)c1cccc(C(=O)c2c(C)cc3ccccn23)c1	-2	nt	nt	nt	2	-0.59	nt
Cc1cc(C)n2nc(/C(C#N)=C/c3ccccc3)c(C#N)c2n1	-1	-2	1	-4	-4	-1.9	nt
COc1ccc(Br)cc1C(=O)Nc1ccc(NC(=O)c2ccco2)cc1	-3	-1	-3	-6	-9	-0.7	nt
CCOC(=O)Cn1c(=O)n(Cc2ccco2)c(=O)c2ccc(C(=O)NC3CCCC3)cc21	-3	-1	7	-3	1	0.83	nt
COc1cc(/C=C/C(=O)c2ccc(NS(=O)(=O)c3ccc(C)cc3)cc2)ccc1OC(F)F	0	nt	nt	nt	8	-0.16	nt
Cc1ccccc1C=Nc1ccccc1C(N)=O	-1	nt	nt	nt	-14	0.34	nt
CCOC(=O)C1CCCN(C(=O)c2ccccc2SCCOC)C1 (stereo not given)	-2	-3	-1	-4	23	1.6	0.081*
CN(CC(=O)NCc1cccnc1)S(=O)(=O)c1ccc2c(c1)c(=O)n(C)c(=O)n2C	-2	-3	2	-6	-1	3*	0.074*
COc1ccc(NC(=S)NCc2ccc(S(N)(=O)=O)cc2)c(OC)c1	-1	nt	nt	nt	2	2.2	nt
C=CCc1cc(/C=N/NC(=O)CSc2nnc(CCCc3ccc(OC)cc3)o2)cc(OC)c1O	1	3	-34	-1	-2	1.5	0.087*
N#Cc1ccc(N/N=C/c2cn(-c3ccccc3)nc2-c2ccccc2)c([N+](=O)[O-])c1	0	nt	nt	nt	5	0.62	0.026
SMILES	GALR2 ag	FAK inh	S1P2 antag	S1P2 ag	GALR2 antag	SDO1 yeast rescue	sdo1 rescue conf
CCc1cccc2c(SCC(=O)NCC3CCCO3)nc(-c3ccc(F)cc3)nc12 (stereo not given)	-2	4	4	-6	4	0.88	0.042
COc1ccc(C(=O)NCCc2cn3ccc(C)cc3n2)cc1	-3	1	0	-6	-1	1.1	0.081*
COc1ccc(CNC(=O)c2sc3nc4c(c(C(F)(F)F)c3c2N)CCC4)cc1	0	nt	nt	nt	-2	-0.58	nt
CC1(C)NC(=O)N(CC(O)CN2C(=O)NC(C)(C)C2=O)C1=O	-1	5	11	-4	12	9.1*	0.13*
COCC(C)n1c(SCC(=O)N2CCc3ccccc3C2)nc2ccccc2c1=O (stereo not given)	0	nt	nt	nt	-8	-0.79	nt
CC(C)CCn1nnnc1C(c1ccc(F)cc1)N1CCC(C(N)=O)CC1 (stereo not given)	-1	nt	nt	nt	-2	3.5*	0.062
